Among the data in PubChem BioAssay (EPA / NIEHS) are outcome and AC50 values, retold here.

Inconclusive results are not listed. Calls of active or inactive are those of the source. How the source made its calls, unless noted: active means hit-call score of the fitted dose curve at least 0.9, where 1 is the maximum; inconclusive means response in the unintended direction; inactive means score below 0.9.

The nature of test [1]: ATG_TAL_CIS: Attagene CIS-FACTORIAL HepG2 Assay for human TAL Basal Promoter (AID 2282966; active means hit-call score of the fitted dose curve at least 0.9, where 1 is the maximum; inactive means score below 0.9;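 further: background control endpoint measuring basal TAL promoter reporter mRNA not a specific factor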). As to conditions: HepG2 Attagene cis-factorial TAL promoter reporter; actives raise or lower the signal. The gist of the method:
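Background-control endpoint: basal TAL promoter reporter transcripts in transiently transfected HepG2, measured 24 h after dosing. Read-out by RT-PCR with fluorescent primer extension and capillary electrophoresis; gain or loss of signal fitted relative to DMSO.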

A short description of test [2]: ATG_TGFb_CIS: Attagene CIS-FACTORIAL HepG2 Assay for human Transforming Growth Factor (TGF) (AID 2282967; active means hit-call score of the fitted dose curve at least 0.9, where 1 is the maximum; inactive means score below 0.9). As to conditions: HepG2 Attagene CIS TGFb reporter, mRNA transcription; actives raise or lower the signal. The gist of the method:
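Multiplexed cis-reporter HepG2 system, 24 h treatment; mRNA induction read by fluorescence after RT-PCR and CE; DMSO negative control, bidirectional curve fitting.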

Test [3] is described as follows: ATG_VDRE_CIS: Attagene CIS-FACTORIAL HepG2 Assay for human Vitamin D Receptor Element (VDRE) (AID 2282968; active means hit-call score of the fitted dose curve at least 0.9, where 1 is the maximum; inactive means score below 0.9). As to conditions: HepG2 VDRE cis-reporter transcription, actives raise or lower the signal. The gist of the method: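 Compounds were applied for 24 h to HepG2 cells transfected with promoter-regulated reporter units. Total RNA was reverse-transcribed, and reporter amplicons were fluorescently labelled and sized by capillary electrophoresis.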

Test [4] addresses Estrogen receptor (Homo sapiens) (UniProt P03372). Description: ATG_ERa_TRANS: Attagene TRANS-FACTORIAL HepG2 Assay for human Estrogen Receptor alpha (ERa) (AID 2282970). Particulars: HepG2 Attagene TRANS ERa GAL4 reporter, mRNA. The gist of the method:
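Reporter transcripts were measured 24 h after dosing by RT-PCR with fluorescent primer extension and capillary electrophoresis. The system is transiently transfected HepG2 expressing exogenous NR-Gal4 chimeras driving GAL4-UAS reporters; DMSO is the baseline.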

Test [5] has as its target X-box-binding protein 1 (Homo sapiens) (UniProt P17861). Nature of the test: ATG_Xbp1_CIS: Attagene CIS-FACTORIAL HepG2 Assay for human X-box Binding Protein 1 (XBP1) (AID 2282972; active means hit-call score of the fitted dose curve at least 0.9, where 1 is the maximum; inactive means score below 0.9). As to conditions: HepG2 XBP1 cis-element reporter, Attagene multiplex; actives raise or lower the signal. A digest of the protocol:
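Multiplexed cis-reporter readout in transfected HepG2 liver cells. Exposure lasted 24 hours. Activity in either direction was fitted against DMSO as negative control and baseline.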

Test [6] deals with Estrogen-related receptor gamma (Homo sapiens) (UniProt P62508). Nature of the test: ATG_ERRg_TRANS: Attagene TRANS-FACTORIAL HepG2 Assay for human Estrogen-Related Receptor gamma (ERRg) (AID 2282977).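 Further: hits increase reporter signal over DMSO so potencies reflect activators.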 Particulars: HepG2 Attagene TRANS reporter, ERRg transactivation. A digest of the protocol: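 Exogenous NR-Gal4 chimera activity measured as reporter transcript induction after 24 h in transiently transfected HepG2 cells. RNA reverse-transcribed, PCR-amplified, 6-FAM-labelled and resolved by capillary electrophoresis; increase over DMSO baseline.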

The target in test [7] is Glucocorticoid receptor (Homo sapiens) (UniProt P04150). Description: ATG_GR_TRANS: Attagene TRANS-FACTORIAL HepG2 Assay for human Glucocorticoid Receptor (GR) (AID 2282978).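 Further: activators score as hits since higher reporter transcript over DMSO is fitted.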 As to conditions: HepG2 Attagene TRANS GR reporter, mRNA transcription. The gist of the method:
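Transiently transfected HepG2 cells express chimeric NR-GAL4 proteins acting on GAL4-UAS reporter units. Compounds are applied for 24 h. mRNA induction over DMSO is measured by capillary electrophoresis.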

Test [8] addresses Bile acid receptor (Homo sapiens) (UniProt Q96RI1). Description: ATG_FXR_TRANS: Attagene TRANS-FACTORIAL HepG2 Assay for Farnesoid X Receptor (FXR) (AID 2282979).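 Further: hits raise reporter mRNA above DMSO so AC50 marks FXR activation.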 As to conditions: HepG2 Attagene TRANS FXR-GAL4 reporter transcription. A digest of the protocol: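 Reporter transcripts from transfected HepG2 cells were measured 24 h after dosing, using RT-PCR with capillary electrophoresis of 6-FAM-labelled fragments. The read-out reflects activity of exogenous FXR-Gal4 chimera on GAL4-UAS units, with induction relative to DMSO.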

Test [9] has as its target Oxysterols receptor LXR-beta (Homo sapiens) (UniProt P55055). Nature of the test: ATG_LXRb_TRANS: Attagene TRANS-FACTORIAL HepG2 Assay for human Liver X Receptor beta (LXRb) (AID 2282981). Particulars: HepG2 Attagene TRANS GAL4-LXRb reporter, mRNA. The gist of the method: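 Multiplexed reporter assay, HepG2, 24 h dosing. Fluorescence of labelled RT-PCR products after capillary electrophoresis gives transcript level; positive fitting direction relative to DMSO.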

A short description of test [10]: ATG_M_06_TRANS: Attagene TRANS-FACTORIAL HepG2 Assay for M06 Transcription Factor (Internal Marker) (AID 2282983). Particulars: HepG2 Attagene TRANS M06 internal marker reporter. The gist of the method:
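Background-control reporter readout: after 24 h chemical exposure of transiently transfected HepG2 (GAL4-UAS reporter units), mRNA quantified by RT-PCR with fluorescent labeling and capillary electrophoresis. Gain-of-signal fitting against DMSO baseline.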

Test [11] can be described thus: ATG_M_32_TRANS: Attagene TRANS-FACTORIAL HepG2 Assay for M32 Transcription Factor (Internal Marker) (AID 2282984). As to conditions: HepG2 Attagene TRANS M32 internal marker reporter. A digest of the protocol:
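Internal-marker readout from a multiplexed transcription reporter panel. HepG2 cells were transfected with GAL4-UAS reporter units, treated 24 hours, and reporter transcript levels determined by fluorescence after RT-PCR and capillary separation.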

The target in test [12] is Nuclear receptor subfamily 4 group A member 2 (Homo sapiens) (UniProt P43354). Nature of the test: ATG_NURR1_TRANS: Attagene TRANS-FACTORIAL HepG2 Assay for human Nuclear Receptor Related Protein 1 (NURR1) (AID 2282985). As to conditions: HepG2 Attagene TRANS reporter, mRNA readout. The gist of the method: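 Endpoint: reporter mRNA increase relative to DMSO. HepG2 cells transfected with reporter units, treated 24 h; RNA processed by RT-PCR, labelling, HpaI digestion and capillary electrophoresis.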

In test [13] the target is Transcriptional activator Myb (Homo sapiens) (UniProt P10242). Nature of the test: ATG_Myb_CIS: Attagene CIS-FACTORIAL HepG2 Assay for human Myeloblastosis (Myb) Proto-Oncogene Transcription Factor (AID 2282986; active means hit-call score of the fitted dose curve at least 0.9, where 1 is the maximum; inactive means score below 0.9). Particulars: HepG2 Attagene CIS-FACTORIAL Myb reporter transcription; actives raise or lower the signal. A digest of the protocol: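 Using HepG2 liver cells bearing transiently transfected cis-promoter reporter constructs, the assay measures induction or loss of reporter mRNA after 24 hours of dosing. Detection used fluorescently labeled RT-PCR products separated by capillary electrophoresis.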

Test [14] has as its target Nuclear respiratory factor 1 (Homo sapiens) (UniProt Q16656). Nature of the test: ATG_NRF1_CIS: Attagene CIS-FACTORIAL HepG2 Assay for human Nuclear Respiratory Factor 1 (NRF1) Orphan Gene (AID 2282987; active means hit-call score of the fitted dose curve at least 0.9, where 1 is the maximum; inactive means score below 0.9). As to conditions: HepG2 NRF1 cis-element reporter, Attagene multiplex; actives raise or lower the signal. A digest of the protocol: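 Reporter mRNA induction or loss in HepG2 cells after 24 h dosing; cis-regulated reporter constructs report endogenous transcription-factor activity. Quantified by RT-PCR/capillary electrophoresis fluorescence, DMSO-referenced.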

The target in test [15] is Oxysterols receptor LXR-alpha (Homo sapiens) (UniProt Q13133). Description: ATG_LXRa_TRANS: Attagene TRANS-FACTORIAL HepG2 Assay for human Liver X Receptor alpha (LXRa) (AID 2282980). As to conditions: HepG2 Attagene TRANS reporter, LXRa transactivation. A digest of the protocol:
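Chemical-induced reporter mRNA measured by RT-PCR with fluorescent labelling and capillary electrophoresis after 24 h dosing of transiently transfected HepG2 cells expressing exogenous NR-Gal4 chimeras; increases scored against DMSO baseline.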

Test [16] has as its target Hepatocyte nuclear factor 4-alpha (Homo sapiens) (UniProt P41235). Description: ATG_HNF4a_TRANS: Attagene TRANS-FACTORIAL HepG2 Assay for human Hepatocyte Nuclear Factor 4 alpha (HNF4a) (AID 2282982). Particulars: HepG2 HNF4a transactivation reporter, mRNA readout. The gist of the method:
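Endpoint reflects transcriptional activation of a GAL4-UAS reporter by an HNF4a-GAL4 chimera in transfected HepG2 cells, 24 h post-dosing. Fluorescence from RT-PCR products separated by capillary electrophoresis; DMSO baseline.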

A short description of test [17]: ATG_M_19_TRANS: Attagene TRANS-FACTORIAL HepG2 Assay for M19 Transcription Factor (Internal Marker) (AID 2282974). Particulars: HepG2 Attagene TRANS-FACTORIAL M19 internal marker reporter. A digest of the protocol:
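Multiplexed TRANS format: HepG2 liver cells bearing transient GAL4-UAS reporter units, chemical treatment 24 h, reporter transcripts quantified by RT-PCR plus capillary electrophoresis. DMSO defines baseline.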

Test [18] deals with Nuclear receptor subfamily 1 group I member 3 (Homo sapiens) (UniProt Q14994). Description: ATG_CAR_TRANS: Attagene TRANS-FACTORIAL HepG2 Assay for human Constitutive Androstane Receptor (CAR) (AID 2282969).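 Further: activators raise reporter mRNA above DMSO so AC50 marks induction.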 As to conditions: HepG2 Attagene TRANS-FACTORIAL CAR reporter. The gist of the method: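 Transiently transfected HepG2, multiplex TRANS reporters (CAR-Gal4 chimera driving GAL4-UAS reporter). 24 h dosing. Readout: reporter transcript by RT-PCR + capillary electrophoresis, fluorescence intensity; positive direction vs DMSO.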
Chain of Nuclear receptor subfamily 1 group I member 3 (Homo sapiens) (Q14994 whole entry, looked up, the tested form may be a part): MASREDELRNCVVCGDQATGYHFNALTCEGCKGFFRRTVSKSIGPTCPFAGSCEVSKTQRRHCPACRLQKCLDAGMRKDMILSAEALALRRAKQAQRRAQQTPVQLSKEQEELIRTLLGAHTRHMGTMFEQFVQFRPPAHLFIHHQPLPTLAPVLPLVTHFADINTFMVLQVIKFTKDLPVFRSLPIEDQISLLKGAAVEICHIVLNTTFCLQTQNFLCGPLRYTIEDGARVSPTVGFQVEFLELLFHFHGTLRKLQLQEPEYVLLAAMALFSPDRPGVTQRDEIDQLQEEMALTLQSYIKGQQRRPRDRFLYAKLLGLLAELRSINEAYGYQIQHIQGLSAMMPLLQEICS

Chain of Estrogen-related receptor gamma (Homo sapiens) (P62508 whole entry, looked up, the tested form may be a part): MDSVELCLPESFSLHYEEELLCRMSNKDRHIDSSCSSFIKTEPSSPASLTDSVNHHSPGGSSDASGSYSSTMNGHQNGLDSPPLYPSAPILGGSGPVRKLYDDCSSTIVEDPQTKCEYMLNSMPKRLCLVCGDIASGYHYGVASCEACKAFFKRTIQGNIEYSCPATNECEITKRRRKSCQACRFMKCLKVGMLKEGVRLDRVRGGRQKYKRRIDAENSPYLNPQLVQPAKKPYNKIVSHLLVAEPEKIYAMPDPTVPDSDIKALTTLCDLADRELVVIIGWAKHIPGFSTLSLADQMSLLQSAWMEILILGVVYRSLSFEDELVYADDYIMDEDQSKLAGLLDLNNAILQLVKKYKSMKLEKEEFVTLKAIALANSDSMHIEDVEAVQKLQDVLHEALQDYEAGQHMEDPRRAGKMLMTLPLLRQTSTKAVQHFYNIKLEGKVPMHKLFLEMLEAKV
Chain of Nuclear receptor subfamily 4 group A member 2 (Homo sapiens) (P43354 whole entry, looked up): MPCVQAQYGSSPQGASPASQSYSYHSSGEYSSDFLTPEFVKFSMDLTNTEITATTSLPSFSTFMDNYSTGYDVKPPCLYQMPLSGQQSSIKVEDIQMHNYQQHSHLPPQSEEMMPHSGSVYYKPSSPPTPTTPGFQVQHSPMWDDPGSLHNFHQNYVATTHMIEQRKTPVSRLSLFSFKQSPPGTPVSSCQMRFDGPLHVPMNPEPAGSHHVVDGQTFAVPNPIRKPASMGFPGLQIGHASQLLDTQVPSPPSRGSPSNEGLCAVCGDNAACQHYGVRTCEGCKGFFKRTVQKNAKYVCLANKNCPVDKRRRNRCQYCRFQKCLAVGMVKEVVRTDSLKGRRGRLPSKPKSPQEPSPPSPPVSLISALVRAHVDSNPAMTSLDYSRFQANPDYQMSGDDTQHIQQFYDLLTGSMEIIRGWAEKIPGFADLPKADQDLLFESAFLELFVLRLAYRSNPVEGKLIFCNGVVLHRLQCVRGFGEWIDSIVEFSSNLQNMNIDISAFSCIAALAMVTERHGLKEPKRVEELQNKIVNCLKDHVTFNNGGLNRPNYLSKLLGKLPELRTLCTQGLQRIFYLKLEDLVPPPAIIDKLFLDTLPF
Chain of Oxysterols receptor LXR-beta (Homo sapiens) (P55055 whole entry, looked up, the tested form may be a part): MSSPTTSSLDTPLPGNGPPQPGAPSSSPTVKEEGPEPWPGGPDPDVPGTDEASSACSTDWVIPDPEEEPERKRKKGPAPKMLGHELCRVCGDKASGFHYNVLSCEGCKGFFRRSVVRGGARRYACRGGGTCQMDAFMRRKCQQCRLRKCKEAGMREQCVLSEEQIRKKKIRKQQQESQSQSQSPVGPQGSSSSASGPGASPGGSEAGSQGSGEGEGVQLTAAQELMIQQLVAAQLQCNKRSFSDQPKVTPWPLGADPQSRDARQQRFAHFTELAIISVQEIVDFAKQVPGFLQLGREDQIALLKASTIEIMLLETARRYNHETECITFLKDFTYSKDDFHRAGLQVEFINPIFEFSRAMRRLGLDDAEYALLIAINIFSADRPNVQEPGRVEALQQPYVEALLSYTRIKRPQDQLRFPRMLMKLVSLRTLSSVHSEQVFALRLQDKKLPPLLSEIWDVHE
Chain of Nuclear respiratory factor 1 (Homo sapiens) (Q16656 whole entry, looked up): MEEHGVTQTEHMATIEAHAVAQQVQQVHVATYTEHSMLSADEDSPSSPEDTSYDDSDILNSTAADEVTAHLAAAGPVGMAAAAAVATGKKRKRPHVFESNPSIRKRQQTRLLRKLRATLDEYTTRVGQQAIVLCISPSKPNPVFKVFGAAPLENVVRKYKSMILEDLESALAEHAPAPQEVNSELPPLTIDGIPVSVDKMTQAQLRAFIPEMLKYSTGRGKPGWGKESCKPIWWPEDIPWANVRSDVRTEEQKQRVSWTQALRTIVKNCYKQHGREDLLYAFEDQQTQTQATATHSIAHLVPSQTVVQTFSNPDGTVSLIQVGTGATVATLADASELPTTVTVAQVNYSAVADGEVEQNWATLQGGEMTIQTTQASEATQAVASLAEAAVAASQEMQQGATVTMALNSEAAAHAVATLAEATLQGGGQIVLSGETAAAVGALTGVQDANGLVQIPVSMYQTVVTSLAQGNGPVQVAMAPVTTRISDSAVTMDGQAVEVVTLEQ
Chain of X-box-binding protein 1 (Homo sapiens) (P17861 whole entry, looked up): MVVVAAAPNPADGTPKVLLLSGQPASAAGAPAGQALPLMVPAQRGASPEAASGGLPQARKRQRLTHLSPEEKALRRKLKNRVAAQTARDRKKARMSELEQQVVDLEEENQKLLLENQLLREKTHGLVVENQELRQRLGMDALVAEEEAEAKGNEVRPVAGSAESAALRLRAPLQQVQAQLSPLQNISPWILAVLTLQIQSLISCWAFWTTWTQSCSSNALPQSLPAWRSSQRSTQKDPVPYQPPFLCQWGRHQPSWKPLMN
Chain of Bile acid receptor (Homo sapiens) (Q96RI1 whole entry, looked up, the tested form may be a part): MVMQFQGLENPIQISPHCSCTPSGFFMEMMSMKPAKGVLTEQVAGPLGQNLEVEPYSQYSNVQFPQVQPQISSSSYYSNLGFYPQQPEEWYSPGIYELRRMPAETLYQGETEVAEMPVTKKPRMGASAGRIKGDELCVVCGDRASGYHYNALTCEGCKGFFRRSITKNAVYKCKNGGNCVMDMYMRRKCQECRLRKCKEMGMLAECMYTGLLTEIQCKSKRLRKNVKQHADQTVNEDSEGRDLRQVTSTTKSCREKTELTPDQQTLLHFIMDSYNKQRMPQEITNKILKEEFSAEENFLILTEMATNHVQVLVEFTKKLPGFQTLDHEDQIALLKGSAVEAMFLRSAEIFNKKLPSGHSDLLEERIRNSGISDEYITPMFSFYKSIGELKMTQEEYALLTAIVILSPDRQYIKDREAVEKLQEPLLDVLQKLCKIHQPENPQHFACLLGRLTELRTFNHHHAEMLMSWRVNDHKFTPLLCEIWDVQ
Chain of Transcriptional activator Myb (Homo sapiens) (P10242 whole entry, looked up): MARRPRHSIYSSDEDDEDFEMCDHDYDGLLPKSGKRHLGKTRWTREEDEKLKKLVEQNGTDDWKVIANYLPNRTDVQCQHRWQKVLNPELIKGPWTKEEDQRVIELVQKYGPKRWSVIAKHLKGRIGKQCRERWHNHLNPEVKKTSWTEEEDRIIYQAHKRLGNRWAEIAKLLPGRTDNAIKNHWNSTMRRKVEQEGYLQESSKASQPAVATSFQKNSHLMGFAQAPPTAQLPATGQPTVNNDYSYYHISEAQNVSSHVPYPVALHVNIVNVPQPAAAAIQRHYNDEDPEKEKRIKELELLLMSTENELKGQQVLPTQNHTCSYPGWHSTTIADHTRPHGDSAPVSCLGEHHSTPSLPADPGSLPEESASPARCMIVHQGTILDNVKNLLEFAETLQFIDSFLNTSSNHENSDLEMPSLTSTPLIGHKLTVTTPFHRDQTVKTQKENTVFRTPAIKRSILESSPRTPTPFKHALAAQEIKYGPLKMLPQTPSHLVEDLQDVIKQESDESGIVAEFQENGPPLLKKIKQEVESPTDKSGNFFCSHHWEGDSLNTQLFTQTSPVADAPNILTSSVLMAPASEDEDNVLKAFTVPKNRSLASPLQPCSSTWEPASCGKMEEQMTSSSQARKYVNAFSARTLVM
Chain of Hepatocyte nuclear factor 4-alpha (Homo sapiens) (P41235 whole entry, looked up, the tested form may be a part): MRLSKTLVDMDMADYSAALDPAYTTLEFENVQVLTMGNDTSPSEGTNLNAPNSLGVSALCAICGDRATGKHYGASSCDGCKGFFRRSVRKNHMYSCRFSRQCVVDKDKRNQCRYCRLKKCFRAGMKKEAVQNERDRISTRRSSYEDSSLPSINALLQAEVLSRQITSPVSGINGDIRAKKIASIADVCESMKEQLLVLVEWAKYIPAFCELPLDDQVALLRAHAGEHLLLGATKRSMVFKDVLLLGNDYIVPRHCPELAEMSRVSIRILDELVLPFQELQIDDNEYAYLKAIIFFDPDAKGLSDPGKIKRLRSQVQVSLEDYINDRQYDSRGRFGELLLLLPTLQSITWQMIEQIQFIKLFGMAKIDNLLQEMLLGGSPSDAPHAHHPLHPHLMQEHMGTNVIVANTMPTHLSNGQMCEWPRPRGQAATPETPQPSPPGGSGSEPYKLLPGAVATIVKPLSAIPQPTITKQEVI
Chain of Estrogen receptor (Homo sapiens) (P03372 whole entry, looked up, the tested form may be a part): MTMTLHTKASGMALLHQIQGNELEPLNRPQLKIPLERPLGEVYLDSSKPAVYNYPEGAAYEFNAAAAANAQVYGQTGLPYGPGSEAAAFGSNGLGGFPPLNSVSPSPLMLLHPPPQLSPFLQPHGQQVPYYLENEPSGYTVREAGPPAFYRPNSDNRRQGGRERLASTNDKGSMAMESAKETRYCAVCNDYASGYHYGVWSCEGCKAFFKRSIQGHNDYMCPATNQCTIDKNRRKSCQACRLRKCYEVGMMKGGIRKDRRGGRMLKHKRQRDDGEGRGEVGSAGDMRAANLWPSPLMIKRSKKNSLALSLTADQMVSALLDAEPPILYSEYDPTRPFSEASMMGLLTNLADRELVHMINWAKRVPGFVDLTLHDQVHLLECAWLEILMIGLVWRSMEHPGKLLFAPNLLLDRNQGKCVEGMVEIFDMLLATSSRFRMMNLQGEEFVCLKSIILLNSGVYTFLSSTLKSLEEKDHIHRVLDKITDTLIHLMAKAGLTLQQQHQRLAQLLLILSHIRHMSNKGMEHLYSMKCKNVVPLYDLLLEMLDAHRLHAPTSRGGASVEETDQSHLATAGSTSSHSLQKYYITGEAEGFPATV

A word on the AC50: it is the midpoint of the concentration-response curve, whichever way the signal moves. For `CCCOc1ccc(S(=O)(=O)N2CCN(CC)CC2)cc1-c1nc2c(CC)n(Cc3ccccn3)nc2c(=O)[nH]1`, the call in test [1], in [2], in [4], in test [5], in test [6] and in test [7] was inactive. The compound was classed as inactive in [8], in test [9], in test [10], in test [11], in [12] and in test [13]. In test [14], the outcome was inactive. In addition, in [3], the half-maximal activity concentration (AC50) is 2.51 µM (active).

In the case of `O=C(NO)C1(NS(=O)(=O)c2ccc(Oc3ccc(F)cc3)cc2)CCOCC1`, the result in test [1], in [2], in test [3], in test [4], in [5] and in test [6] was inactive. For the same compound, the call in [15], in [9], in test [16], in test [10], in test [11] and in test [12] was inactive. In addition, the result in [13] and in test [14] was inactive.

For the compound `OC(Cn1cncn1)(Cn1cncn1)c1ccc(F)cc1F`, the compound was classed as inactive in [1], in test [2], in [3], in [4], in [5] and in [17]. Also, the compound was classed as inactive in test [6], in [7], in test [9], in test [12] and in test [13].

On to `CCCCCCCCCC`, for which the result in test [1], in [2], in test [3], in test [4], in [5] and in test [17] was inactive. The result in [8], in test [16], in [12] and in [13] was inactive.

As to `Cc1nccn1-c1ccc(Sc2cccc(C3(C(N)=O)CCOCC3)c2)cc1`, the concentration at half-maximal activity (AC50) in [1] was 6.43 µM (active); in test [3], 4.16 µM (active); in test [5], 1.57 µM (active); in test [12], 14.3 µM (active). The compound was called inactive in test [2], in [18], in [4], in [6], in test [8] and in test [9]. For the same compound, the result in [16], in test [10], in [13] and in test [14] was inactive.
